Drawing on the supplement of paper PMC7156485, this text covers cell number and H1.0 immunofluorescence intensity for 40 compounds.

Each structure is given as a SMILES string. Where “and” joins values, the source holds several entries; their conditions need not be identical. Equal values may be shown once. Where a name gives a salt, the structure may show the parent alone.
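Throughout, for H1.0 immunofluorescence intensity relative to DMSO: TDF is a line of transformed human dermal fibroblasts of mesenchymal origin.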
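Throughout, for cell number relative to DMSO: TDF denotes transformed human dermal fibroblasts of mesenchymal origin.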

The first assay relates to TDF. Put plainly: cell number relative to DMSO (% of DMSO); higher = more cells (less growth inhibition / toxicity). The conditions noted are these: concentration: 10 µM; 24 h. A digest of the protocol: (§1)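 Treatment: HCC1569 and TDF cells, 800 per well in 384-well plates with RPMI and 10% FBS, were given compounds at 10 µM for 24 h at 37 °C, in triplicate. Readout: after 3.7% formaldehyde fixation, cells were stained with a rabbit anti-H1.0 antibody, an AlexaFluor 647 secondary and DAPI. Reported values are H1.0 nuclear intensity or cell number as percent of the plate control, taken as the median of replicates, with positional smoothing for HCC1569.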
Compound `COc1cc(=O)n(C)c2c(OCC(O)C(C)(C)O)cccc12` (centres undefined) [Foliosidine] had a cell number of 112. Compound `[N-]=[N+]=Nc1ccc(C(=O)CSCC(NC(=O)CCC(N)C(=O)O)C(=O)NCC(=O)O)cc1` (stereo not drawn) [S-(p-Azidophenacyl)glutathione] returned a cell number of 105. The compound `CCCCCCCCCCCCCCCC(O)C(CO)NC(=O)CCCCCCC` (centres undefined) [C8 Dihydroceramide] came in with a cell number of 104. Same read-out and setting: for `CCCCCC#CCC#CCC#CCC#CCCCC(=O)O` [5,8,11,14-Eicosatetraynoic acid] the value was 86.7.

For another assay, the system named is TDF. The assay is described as follows: H1.0 immunofluorescence intensity relative to DMSO (% of DMSO); higher = stronger H1.0 induction, active = 120 or more. The following applies: concentration: 10 µM; 24 h. A digest of the protocol: as §1
With `NCC1OC(OC2C(CO)OC(OC3C(O)C(N)CC(N)C3OC3OC(CO)C(O)C(O)C3N)C2O)C(N)C(O)C1O.O=S(=O)(O)O` (centres undefined) [Paromomycin sulfate], the H1.0 immunofluorescence intensity was 93.7 (inactive). The same measure, in the same setting: as for `C=CC(=O)c1ccc2ccccc2c1`, the figure is 103 (inactive); as for `CC1OC(OC2C(Oc3cc(O)c4c(c3)OC(c3ccc(O)cc3)CC4=O)OC(CO)C(O)C2O)C(O)C(O)C1O` (centres undefined) [Naringin], 96.2 (inactive); as for `O.Oc1cc(O)c2c(c1)OC(c1ccc(O)c(O)c1)C(O)C2` (single isomer, unassigned; (+)) [(+)-Catechin Hydrate], 90.6 (inactive). Still for that read-out and setting: for `CCCCCCCCCC(=O)NC(CN1CCOCC1)C(O)c1ccccc1.Cl` (racemic) the value was 105 (inactive).

As to `O=c1[nH][nH]c2nnc(-c3c(-c4ccccc4)nn4ccccc34)cc12` [ERK Inhibitor II,                   Negative control], the H1.0 immunofluorescence intensity was 95.5 (inactive). Take `O=C1NC(C(=O)O)CS1` (centres undefined) [Procysteine]: the H1.0 immunofluorescence intensity was 97.1 (inactive). Take `Cc1ccc2c(c1)C(N1CCN(C)CC1)=Nc1cccnc1N2`: the H1.0 immunofluorescence intensity was 89.8 (inactive).

`COC(=O)C1=C(C)NC(C)=C(C(=O)OCCN2CCN(C(c3ccccc3)c3ccccc3)CC2)C1c1cccc([N+](=O)[O-])c1` (centres undefined) [Manidipine]: the H1.0 immunofluorescence intensity is 90.4 (inactive). The same measure, in the same setting: as for `COc1c2occc2cc2ccc(=O)oc12` [Xanthotoxin], the figure is 106 (inactive); as for `Cc1cc(Cc2cc(C)cc(C(C)(C)C)c2O)c(O)c(C(C)(C)C)c1`, 96.7 (inactive) and 99.5 (inactive); as for `CCC12CCCN3CCc4c(n(c5ccccc45)C(O)(C(=O)OC)C1)C32` (centres undefined) [Vincamine], 102 (inactive). Take `CCCCCN(C)CCC(O)(P(=O)(O)O)P(=O)(O)O` [Ibandronate]: the H1.0 immunofluorescence intensity is 98.4 (inactive). Same read-out and setting: as for `NC(=O)N1c2ccccc2C=Cc2ccccc21` [Carbamazepine], the figure is 92.6 (inactive); as for `CCOC(=O)c1ncn2c1CN(C)C(=O)c1cc(F)ccc1-2` [Flumazenil], 98.2 (inactive). As for `CCCCCCCCCCCC=CCCCCCC(=O)O` [7(Z)-Nonadecenoic acid], the H1.0 immunofluorescence intensity is 101 (inactive). On the same count and under the same terms, for `CC(=O)CCCCn1c(=O)c2c(ncn2C)n(C)c1=O` [Pentoxifylline] the value was 92.8 (inactive). The same measure, in the same setting: for `CCCCCCCCC=CCCCCCCCCOCC(COP(=O)([O-])OCC[N+](C)(C)C)OC(C)=O` (centres undefined) the value was 94 (inactive); for `CC(C)c1cc(C(C)C)c(-c2csc(N(CCN(C)C)Cc3cccnc3)n2)c(C(C)C)c1`, 146 (active).

With `COc1cc(Cc2cnc(N)nc2N)cc(OC)c1OC` [Trimethoprim], the H1.0 immunofluorescence intensity is 106 (inactive). Turning to `CC(=O)OC1(C(C)=O)CCC2C3C=C(C)C4=CC(=O)CCC4(C)C3CCC21C` (centres undefined) [Megestrol Acetate], the H1.0 immunofluorescence intensity was 98.9 (inactive). Take `NC1CCN(c2nc3c(cc2F)c(=O)c(C(=O)O)cn3-c2ccc(F)cc2F)C1` (centres undefined) [Tosufloxacin]: the H1.0 immunofluorescence intensity was 105 (inactive). On the same count and under the same terms, for `CN1CCN(C2Cc3ccccc3Sc3ccc(Cl)cc32)CC1.O=C(O)C=CC(=O)O` (centres undefined) the value was 105 (inactive).

With `O=C(NCCO[N+](=O)[O-])c1cccnc1` [Nicorandil], the H1.0 immunofluorescence intensity was 91.5 (inactive). The same measure, in the same setting: for `CCCCCCCCCCCCCCCC(=O)NC(CN1CCOCC1)C(O)c1ccccc1` (racemic) the value was 97.6 (inactive); for `O=C(O)/C=C/c1ccc(O)c(O)c1` [Caffeic acid], 94.5 (inactive); for `CC(C)(C)NCC(O)COc1nsnc1N1CCOCC1` (stereo not drawn) [S(-)-Timolol maleate], 93 (inactive).

`Cc1ccc(C(=O)c2ccc(CC(=O)O)n2C)cc1` [Tolmetin]: the H1.0 immunofluorescence intensity was 104 (inactive). As for `CC1C(=O)OC2C(O)C34C5CC(C(C)(C)C)C36C(OC(=O)C6O)OC4(C(=O)O5)C12O` (centres undefined) [Ginkgolide B], the H1.0 immunofluorescence intensity was 101 (inactive). Consider `Nc1ccc2ncnc(NCCc3ccc(Oc4ccccc4)cc3)c2c1` [NF-kB Activation Inhibitor], for which the H1.0 immunofluorescence intensity is 106 (inactive). For `Nc1c2c(nc3ccccc13)CCCC2O.O=C(O)C=CC(=O)O` (centres undefined) [Hydroxytacrine maleate], the H1.0 immunofluorescence intensity is 96.8 (inactive). `CC1=CC(=O)C(C(C)C)=CC1=O` [Thymoquinone]: the H1.0 immunofluorescence intensity is 93.5 (inactive). The same measure, in the same setting: for `CCCCCC=CC=CC(O)CCCCCCCC(=O)O` (racemic) the value was 103 (inactive). For `COc1cc(C(=O)c2ccc3ncccc3c2)cc(OC)c1OC` [quinolin-6-yl(3,4,5-trimethoxyphenyl)methanone], the H1.0 immunofluorescence intensity is 209 (active). Same read-out and setting: as for `CC(=O)O.NC(=NCCCC(N)C(=O)O)NO` [NG-Hydroxy-L-arginine acetate], the figure is 91.4 (inactive); as for `O=C(O)c1ccc(SC2=NS(=O)(=O)c3ccccc32)cc1` [4-((1,1-dioxidobenzo[d]isothiazol-3-yl)thio)benzoic acid], 93.5 (inactive). As for `COc1cc(=O)n(C)c2c(OCC(O)C(C)(C)O)cccc12` (centres undefined) [Foliosidine], the H1.0 immunofluorescence intensity was 93.5 (inactive). Same read-out and setting: as for `[N-]=[N+]=Nc1ccc(C(=O)CSCC(NC(=O)CCC(N)C(=O)O)C(=O)NCC(=O)O)cc1` (stereo not drawn) [S-(p-Azidophenacyl)glutathione], the figure is 95.5 (inactive); as for `CCCCCCCCCCCCCCCC(O)C(CO)NC(=O)CCCCCCC` (centres undefined) [C8 Dihydroceramide], 97.1 (inactive). The same measure, in the same setting: as for `CCCCCC#CCC#CCC#CCC#CCCCC(=O)O` [5,8,11,14-Eicosatetraynoic acid], the figure is 93.3 (inactive).
